# The campaign covered roughly 16,000 compounds. About 2,600 (16%) were called active. Another 20% or so got no clear call; they are omitted. Not all results are given here. Unmarked numbers belong to inactive results. Calls follow the shape of the dose curve; as a rule, active = well fitted curve in the direction sought with a large enough effect; inconclusive = small, poorly fitted or top-dose-only effect, or effect the other way; inactive = no such curve, though single readings can be large or run the other way.
# Target: Cytochrome P450 2D6 (Homo sapiens) (UniProt P10635)
# Assay: Cytochrome panel assay with activity outcomes
# Settings: recombinant CYP, pro-luciferin dealkylation, luminescence, p450-cyp2d6; series mostly up to 57.1 µM; activity, negative = inhibition: at the top concentration
# % is scaled to controls: 0 for no effect and ±100 for the full control effect.
# Sequence of Cytochrome P450 2D6 (Homo sapiens) (P10635 whole entry, looked up): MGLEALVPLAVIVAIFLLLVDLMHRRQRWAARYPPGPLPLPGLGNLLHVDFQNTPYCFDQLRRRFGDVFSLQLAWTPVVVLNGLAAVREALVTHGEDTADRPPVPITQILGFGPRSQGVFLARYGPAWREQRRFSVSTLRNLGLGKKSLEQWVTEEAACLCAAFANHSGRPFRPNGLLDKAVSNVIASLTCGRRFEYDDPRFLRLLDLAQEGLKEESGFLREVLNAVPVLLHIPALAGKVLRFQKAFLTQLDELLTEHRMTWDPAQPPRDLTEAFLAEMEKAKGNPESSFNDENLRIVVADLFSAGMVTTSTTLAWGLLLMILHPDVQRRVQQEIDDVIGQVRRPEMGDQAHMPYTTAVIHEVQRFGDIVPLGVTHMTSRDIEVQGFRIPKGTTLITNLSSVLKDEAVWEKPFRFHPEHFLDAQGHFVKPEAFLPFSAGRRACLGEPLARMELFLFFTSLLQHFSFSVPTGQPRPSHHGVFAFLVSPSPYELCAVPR
SMILES,"activity, negative = inhibition",AC50
CC(=O)c1cccc(NC(=O)Oc2ccccc2)c1,-0.0879%,
CCOc1cc(/C=N/NC(=O)COc2cccc(C)c2)ccc1OC(=O)c1cccs1,-17.2%,
O=C(O)CCNc1ncnc2nc[nH]c12,9.14% [at 11.4 µM],
Cc1ccc(OC(=O)c2cccc(C(=O)Oc3ccc(C)cc3)n2)cc1,8.06%,
CCOc1ccc(-c2c(=O)n(OCc3ccccn3)c3ccccc3[n+]2[O-])cc1,-21.6%,
CCOC(=O)c1c(C)c(C(=O)N2CCN(C(=O)c3ccco3)CC2)c(C)n1C,16.8%,
Cc1sc(N/N=C/C=C/c2ccccc2)nc1-c1ccccc1,-10.8%,
CS(=O)(=O)Nc1c(O)ccc2c1CCC[C@H]2C1=NCCN1,-10.4%,
COc1ccc(NC(=O)c2cc3n(n2)C(C(F)(F)F)CC(c2ccc4c(c2)OCO4)N3)cc1OC (stereo unspecified),1.1%,
CCNc1ncc2nc(-c3ccccc3)c(=O)n(CCC#N)c2n1,,0.501 µM (active)
COc1ccccc1N1CCN(CCCCN2C(=O)CCC2=O)CC1,-13.2%,
Cc1noc(C)c1-c1cc(NC2CCNCC2)ncn1,7.12%,
Cc1ccc(C(=O)NCCCN2CCOCC2)cc1N1CCCC1=O,-4.62%,
COC(=O)[C@H](Cc1ccccc1)NC(=O)[C@@H](C)CO,3.71% [at 11.4 µM],
O=c1cc(CSc2nnc(-c3cccnc3)n2-c2ccccc2F)nc2sccn12,-22%,
O=C(CCn1c(=O)[nH]c2ccsc2c1=O)Nc1ccc(F)c(F)c1,15.9%,
O=C(c1c(O)c2ccc(Cl)cc2[nH]c1=O)C1CC1,,0.1 µM (active)
COc1ccc2[nH]cc(CCNc3ccnc(-c4ccccc4Cl)n3)c2c1,,20 µM (active)
COc1ccc(N(CC(=O)NCc2cccc(OC)c2)S(=O)(=O)c2c(C)noc2C)cc1,,14.1 µM (active)
COc1ccc(-c2nc3cnc(N4CCOCC4)nc3n(C[C@H]3CCCO3)c2=O)cc1,1.59%,
CN(C)c1ccc(-c2nc(N3CCNCC3)c3ccccc3n2)cc1,,12.6 µM (active)
Cc1ccc(S(=O)(=O)Oc2ccc(/C=C(/NC(=O)c3ccccc3)C(=O)Nc3ccccc3)cc2)cc1,23.4%,

SMILES,"activity, negative = inhibition",AC50
Cn1ncc2c(Nc3cccc(C(=O)O)c3)ncnc21,-22%,
CC(C)C(NC(=O)OCc1ccccc1)C(=O)O (stereo unspecified),23.6%,
COC(=O)C/C=C1\c2ccccc2[C@H](OC)[C@H]1C,5.25% [at 11.4 µM],
Cc1cccc(N(CC(=O)N2CCOCC2)S(C)(=O)=O)c1,6.15%,
COc1ccc(-n2c(=O)[nH]cc(C(=O)Nc3ccc4c(c3)OCCO4)c2=O)cc1,3.8%,
COc1cccc(/C(O)=C2/C(=O)C(=O)N(c3ccccn3)C2c2ccc(OC)c(OC)c2)c1 (stereo unspecified),-0.578%,
CCc1ccc(C(=O)N2CCC(c3nc4ccccc4s3)CC2)cc1,-8.73%,
NC(N)=NC(N)=Nc1ccccc1,2.4%,
Cc1c(C#N)c(=O)oc2ccc3ccccc3c12,-1.06%,
Cc1nc(SCC(=O)NCCc2ccccc2)c2oc3ccccc3c2n1,29.1%,
Cc1nn2c3c(cnc2c1-c1ccccc1)C(=O)CC(c1ccccc1)C3 (stereo unspecified),-5.55%,
COc1cccc(CN2CCN(Cc3cc(OC)c(OC)cc3[N+](=O)[O-])CC2)c1,,0.224 µM (active)
CC(=O)c1cc(CC=C(C)C)c(O)cc1O,,14.1 µM (active)
NC(N)=N[C@H](CCC(=O)O)C(=O)O,0.897%,
O=[N+]([O-])c1nccn1C[C@H](O)CN1CCCCC1,9.02% [at 11.4 µM],
COCCNC(=O)COc1ccc(Oc2ccccc2)cc1,-5.65%,
c1ccn(-c2ccc(N3CCOCC3)cc2)c1,-19.4%,
O=C(CSc1cccc2cccnc12)OCC(=O)c1ccccc1,-14%,
Cc1ccc(OCCCC(=O)N2CCOCC2)cc1,3.91%,
NC(=O)NC(=O)[C@H]1CCCC[C@@H]1C(=O)O,-4.03% [at 11.4 µM],
Oc1cccc2ccc(SSc3ccc4cccc(O)c4n3)nc12,-0.179% [at 11.4 µM],
CN(C)c1ncc2nc(-c3ccc(F)cc3)c(=O)n(Cc3ccc(F)cc3)c2n1,4.91%,

SMILES,"activity, negative = inhibition",AC50
N#Cc1c(-n2ccnc2)cccc1-n1ccnc1,,6.31 µM (active)
O=C(Nc1ccc(F)cc1F)c1cccn1-c1ncc(C(F)(F)F)cc1Cl,17.2%,
O=C(c1cnccn1)N1CCC2(CC1)CN(C(c1ccccc1)c1ccccc1)C2,,6.31 µM (active)
CC(=O)Nc1ccc(-c2cc(-c3ccc(NC(C)=O)cc3)nc(-c3ccccc3)n2)cc1,-3.17%,
O=C(NC1CCCCC1)C1CC=CCC1C(=O)OCC(Cl)=C(Cl)Cl (stereo unspecified),-29.9%,
CCn1ccc(C(=O)NC2=C(C#N)CCC2)n1,4.95%,
CC[n+]1c(/C=C/Nc2ccccc2)oc2ccccc21,,1.41 µM (active)
CNCCC=C1c2ccccc2C=Cc2ccccc21,,5.01 µM (active)
O=C(C[N+]1(c2ccccc2)CCOCC1)c1ccccc1,-6.92% [at 11.4 µM],
C[N+](C)(C)c1ccc([C@H](N)C(=O)O)cc1,6.78% [at 11.4 µM],
C[N+](C)([O-])CCC=C1c2ccccc2CCc2ccccc21,-5.43% [at 11.4 µM],
CCc1ccc(N2C(=O)/C(=C/c3cccs3)N(CC(=O)OC)C2=S)cc1,,0.794 µM (active)
N#Cc1cccc(NC(=O)N2CC3(CCN(C(=O)c4cnccn4)CC3)C2)c1,-5.46%,
O=c1nc2ccccc2c2n1CC(CN1CCN(c3cccc(Cl)c3)CC1)N2 (stereo unspecified),-35.5%,
COc1cc(C2C(C#N)=C(N)N(Nc3ccccc3)C3=C2C(=O)CC(C)(C)C3)ccc1OCc1ccccc1 (stereo unspecified),-12.7%,
Cc1cccc(CNc2nc(-c3cccnc3)nc3ccccc23)c1,,25.1 µM (active)
NC(N)=NC(N)=Nc1ccccc1 (tested in a mixture with another compound),-8.99% [at 11.4 µM],
NC1(C(=O)O)CC(C(=O)O)C1 (stereo unspecified),8.58%,
Cc1cccc(OCC(=O)N2CCC(N3CCCCCC3)CC2)c1,,4.47 µM (active)
O=C(N/N=C/c1ccc(O)cc1)c1ccc(COc2cc(Cl)ccc2Cl)o1,-29.6%,
O=C(O)/C=C\[C@H](O)c1ccc(Cl)cc1,0.669%,
Cc1cccc(NC(=S)NC(=O)CCc2ccccc2)c1,-17.4%,
